Results filed as inconclusive are left out. Entries that show only a call come without a potency. Calls of active or inactive are those of the source. The call rests on the fitted dose curve; in most records, active means well fitted inhibition curve with a large enough effect; inconclusive means small, poorly fitted or top-dose-only effect; inactive means flat fitted curve, though single readings scatter.
Assays:
Assay in all cases: qHTS profiling for inhibitors of Plasmodium falciparum proliferation (AID 504749); further: nearly all actives have a fitted effect of over 60% in size
Conditions in all cases: P. falciparum in erythrocytes, SYBR Green DNA, 72 h; series mostly up to 28.7 µM
[1] = system: Dd2
Outline: (§1)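 P. falciparum-infected erythrocytes (0.3% parasitemia, 2.5% hematocrit) incubated with compound 72 h at 37 C, 5% CO2. Parasite DNA detected by SYBR Green after lysis, overnight at room temperature; normalised to 0.29 uM artemisinin and DMSO.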

[2] = system: ECU
Outline: as §1

[3] = system: FAB9
Outline: as §1

[4] = system: HB3
Outline: as §1

[5] = system: JCK
Outline: as §1

[6] = system: PC15
Outline: as §1

[7] = system: PC49
Outline: as §1

[8] = system: SC27B
Outline: as §1

[9] = system: DIV14
Outline: as §1

[10] = system: DIV17
Outline: as §1

[11] = system: DIV30
Outline: as §1

[12] = system: GB4
Outline: as §1

[13] = system: N140
Outline: as §1

[14] = system: P93_24
Outline: as §1

[15] = system: P94_40
Outline: as §1

[16] = system: PAD
Outline: as §1

[17] = system: PC26
Outline: as §1

[18] = system: TAB109
Outline: as §1

[19] = system: TAB113
Outline: as §1

[20] = system: ICS
Outline: as §1
Potency means the concentration at half of the fitted maximal effect.

Compound	Potency [1]	Potency [2]	Potency [3]	Potency [4]	Potency [5]	Potency [6]	Potency [7]	Potency [8]	Potency [9]	Potency [10]	Potency [11]	Potency [12]	Potency [13]	Potency [14]	Potency [15]	Potency [16]	Potency [17]	Potency [18]	Potency [19]	Potency [20]
CC(Cc1ccccc1)NCc1ccccc1Cl (centres undefined)	12.6 µM (active)	inactive	inactive	inactive	inactive	inactive	inactive	inactive												
ClC1=C(Cl)C2(Cl)C(CBr)CC1(Cl)C2(Cl)Cl (centres undefined)	inactive	inactive	inactive	inactive	inactive	inactive	inactive	inactive	inactive	inactive	inactive	inactive	inactive	inactive	inactive	inactive	inactive	inactive	inactive	
COc1ccc(C(=O)N2CCCC2=O)cc1	inactive	inactive	inactive	inactive	inactive	inactive	inactive	inactive	inactive		inactive	inactive	inactive	inactive	inactive	inactive	inactive	inactive	inactive	inactive
Oc1ccc2[nH]cc(CCCCN3CC=C(c4ccccc4)CC3)c2c1	11.2 µM (active)		inactive		inactive				13.5 µM (active)	13.5 µM (active)		9.53 µM (active)		11.2 µM (active)			13.5 µM (active)			8.91 µM (active)
CCN(CC)CCOC(=O)C(C)(c1ccccc1)c1ccccc1	0.0891 µM (active)		inactive	inactive	inactive					6.01 µM (active)										
c1cc2c(c(N3CCNCC3)c1)OCCO2	inactive	inactive	inactive	inactive	inactive	inactive	inactive	inactive	inactive		inactive	inactive	inactive	inactive	inactive	inactive	inactive	inactive	inactive	inactive
CC(C)(C)OC(=O)c1ncn2c1[C@@H]1CCCN1C(=O)c1c(Br)cccc1-2	inactive	inactive	inactive	inactive	inactive	inactive	inactive	inactive	inactive		inactive	inactive	inactive	inactive	inactive	inactive	inactive	inactive	inactive	
C=CCOC(Cn1ccnc1)c1ccc(Cl)cc1Cl (centres undefined)	7.08 µM (active)	3.98 µM (active)		11.2 µM (active)		8.91 µM (active)		10 µM (active)	5.36 µM (active)	8.49 µM (active)	7.57 µM (active)	4.78 µM (active)	5.62 µM (active)	3.98 µM (active)	10 µM (active)	8.91 µM (active)	7.57 µM (active)	7.94 µM (active)	8.91 µM (active)	2.51 µM (active)
